Test results: PubChem BioAssay (Tox21)
Results filed as inconclusive are left out. Activity calls are given as the source filed them. The call rests on the fitted dose curve; in most records, active means well fitted inhibition curve with a large enough effect in the signal ratio in the repeat runs, with a control signal flat; inconclusive means weak or mixed curves, or effect the other way; inactive means flat fitted curve, though single readings scatter; the % refers to the signal ratio.

Biological target: D(2) dopamine receptor (Homo sapiens) (UniProt P14416)
Assay: Dopamine D2 receptor (DRD2) small molecule antagonists, cell-based qHTS assay (AID 1963595)
Details: HEK293-DRD2 cAMP HTRF antagonist mode; series mostly up to 92.4 µM; activity change, negative = inhibition: at the top concentration
Procedure, shortened: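 Human DRD2 antagonist qHTS measuring cAMP by HTRF. The cells are exposed to compound for 10 min, then to NKH477 (200 nM) and quinpirole (12 nM) for 30 min at RT, with Ro20-1724 (0.1 mM) present throughout.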
On the % scale 0 is the no-effect control and ±100 the full control effect.

Sequence of D(2) dopamine receptor (Homo sapiens) (P14416 whole entry, looked up): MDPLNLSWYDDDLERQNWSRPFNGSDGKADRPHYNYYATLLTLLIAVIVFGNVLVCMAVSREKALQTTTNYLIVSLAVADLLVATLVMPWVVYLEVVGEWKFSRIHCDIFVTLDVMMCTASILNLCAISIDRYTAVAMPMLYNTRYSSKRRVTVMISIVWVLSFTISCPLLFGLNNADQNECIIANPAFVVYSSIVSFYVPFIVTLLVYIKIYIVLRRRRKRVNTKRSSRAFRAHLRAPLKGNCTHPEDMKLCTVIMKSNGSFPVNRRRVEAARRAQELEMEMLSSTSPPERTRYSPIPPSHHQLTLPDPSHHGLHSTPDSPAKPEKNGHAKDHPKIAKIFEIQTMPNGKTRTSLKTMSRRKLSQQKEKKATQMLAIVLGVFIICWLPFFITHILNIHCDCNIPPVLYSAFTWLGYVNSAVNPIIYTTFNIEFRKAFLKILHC

SMILES | activity change, negative = inhibition | Potency
COc1ccc(NC(C)=O)cc1 | -0.393% (inactive) | –
c1cnc2cc3c(cc2n1)C1CNCC3C1 | 3.32% [at 42.5 µM] (inactive) | –
OCc1c2ccccc2cc2ccccc12 | -5.36% (inactive) | –
Oc1ccc(Cl)cc1Sc1cc(Cl)ccc1O | – | inactive
CCCc1ccccc1 | 14.6% (inactive) | –
CC(=O)CC(C)=O | -4.03% (inactive) | –
C=CC(=O)OCCCCCC | -0.348% (inactive) | –
Oc1ccc(C(c2ccc(O)cc2)C(Cl)(Cl)Cl)cc1 | – | inactive
O=C(O)c1cccc(C(F)(F)F)c1 | -0.734% (inactive) | –
CC(O)Cn1cnc2c1c(=O)n(C)c(=O)n2C (stereo not given) | -1.59% [at 42.5 µM] (inactive) | –
O=C(O)c1cc(-c2ccccc2)nc2ccccc12 | 3.83% [at 42.5 µM] (inactive) | –
CC1(C)C(O)C(C)(C)C1O (stereo not given) | 16.9% (inactive) | –
Cc1ccc(N(C)C)cc1 | – | inactive
C/C=C/C(=O)CCCC | 7.51% (inactive) | –
CC(C)(c1ccc(O)cc1)c1ccc(O)cc1 | 7.21% (inactive) | –
C=CCCCCCCCC | 11% (inactive) | –
CC(C)=O | 2.63% (inactive) | –
C=CC(C)CCC=C(C)C (stereo not given) | 7.67% (inactive) | –
O=C(O)C(=O)Nc1cccc(-c2nn[nH]n2)c1 | 14.3% [at 42.5 µM] (inactive) | –
CN(C)N=Nc1ccccc1 | -4.58% (inactive) | –
OCCOc1ccc(OCCO)cc1 | -0.174% (inactive) | –
CC1=C(CC(=O)O)c2cc(F)ccc2/C1=C\c1ccc(S(C)=O)cc1 (stereo not given) | -1.03% [at 42.5 µM] (inactive) | –
C=CCS(=O)(=O)O | -19.8% (inactive) | –
CCCCSCCCC | 24.8% (inactive) | –
CCNc1nc(N)nc(Cl)n1 | -10.3% (inactive) | –
Cc1ccc(N)cc1[N+](=O)[O-] | -0.883% (inactive) | –
Cc1c(C)c2c(c(C)c1O)CCC(C)(COc1ccc(CC3SC(=O)NC3=O)cc1)O2 (stereo not given) | – | inactive
CCCC1O[C@@H]2C[C@H]3[C@@H]4CCC5=CC(=O)C=C[C@]5(C)[C@H]4[C@@H](O)C[C@]3(C)[C@]2(C(=O)CO)O1 (stereo not given in full) | – | inactive
O=C(O)CCCCCCCCCCCC(=O)O | – | inactive
COc1cc(C(=O)N2CCOCC2)cc(OC)c1OC | 4.54% [at 42.5 µM] (inactive) | –
